The values that follow come from ChEMBL document CHEMBL3433997, “St. Jude Leishmania screening dataset” (2016).

Type in all cases: functional
The target of assay [1] is Solute carrier family 2, facilitated glucose transporter member 1 (Homo sapiens) (UniProt P11166). The assay can be described thus: ST_JUDE_LEISH: Cytotoxicity at 2uM final concentration against transgenic Leishmania Mexicana promastigotes LmGLUT1 that are glucose transport deficient and complemented with the human glucose transporter GLUT1. Activity is measured by DNA content using SYBR green in vitro.

Assay [2] has as its target Hexose transporter 1 (Plasmodium falciparum) (UniProt O97467). The assay can be described thus: ST_JUDE_LEISH: Cytotoxicity at 2uM final concentration against transgenic Leishmania Mexicana promastigotes LmPfHT that are glucose transport deficient and complemented with the Plasmodium falciparum hexose transporter. Activity is measured by DNA content using SYBR green in vitro.

In assay [3] the target is Glucose transporter (Leishmania mexicana) (UniProt O61059). The experiment in a line: ST_JUDE_LEISH: Cytotoxicity at 2uM final concentration against transgenic Leishmania Mexicana promastigotes LmGT2 that are glucose transport deficient and complemented with the L. Mexicana glucose transporter 2. Activity is measured by DNA content using SYBR green in vitro.

SMILES strings stand for the structures.

Sequence of Solute carrier family 2, facilitated glucose transporter member 1 (Homo sapiens) (P11166 whole entry): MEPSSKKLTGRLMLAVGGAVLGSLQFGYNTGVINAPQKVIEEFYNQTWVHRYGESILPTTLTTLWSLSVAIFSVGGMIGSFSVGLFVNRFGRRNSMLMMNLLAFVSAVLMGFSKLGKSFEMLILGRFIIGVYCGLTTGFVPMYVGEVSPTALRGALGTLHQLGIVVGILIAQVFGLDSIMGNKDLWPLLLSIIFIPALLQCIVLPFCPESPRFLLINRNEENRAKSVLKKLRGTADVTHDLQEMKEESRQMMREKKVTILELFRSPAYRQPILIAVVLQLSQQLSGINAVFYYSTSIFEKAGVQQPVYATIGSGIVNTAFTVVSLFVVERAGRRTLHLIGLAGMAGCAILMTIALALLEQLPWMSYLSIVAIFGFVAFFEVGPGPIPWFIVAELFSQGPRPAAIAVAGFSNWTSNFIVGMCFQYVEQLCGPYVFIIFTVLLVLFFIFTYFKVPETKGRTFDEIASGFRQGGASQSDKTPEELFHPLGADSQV

For `COc1ccc(CN2CCCN(Cc3cccc(C(=O)Nc4ccc(C(C)(C)C)cc4)c3)CC2)cc1`, the figures for the inhibition in assay [1], in assay [2] and in assay [3] were 7.71%, 5.46% and 3.17%, respectively.
The like results for `Cc1nc(-c2nc(N3CCC(O)CC3)ncc2-c2ccsc2)sc1C` were, in that order, -1.86%, -1.39% and 0.38%.
With `CN(C)CCC(O)(c1ccc(Br)cc1)c1cccnc1` (stereo unspecified), the inhibition is 3.13% in assay [1], 2.98% in assay [2] and 0.51% in assay [3].
The like results for `O=C(Nc1cccc(F)c1)NC1CCN(c2ccnc3cc(Cl)ccc23)CC1` were, in that order, 2.51%, 1.28% and 1.75%.
For `Cc1ccc(Cc2c[nH]c(NCCSCc3ccc(CN4CCOCC4)o3)nc2=O)cn1`, the inhibition amounted to 2.52% in assay [1], 0.59% in assay [2] and 3.98% in assay [3].
`CS(=O)(=O)CCNc1cc(N2CCc3ncnc(Nc4ccc(OCc5cccc(F)c5)c(Cl)c4)c3C2)ncn1`: the inhibition is -0.04% in assay [1], 0.75% in assay [2] and 0.08% in assay [3].
As for `COc1ccc2nc(C)cc(NCc3ccc4ccccc4c3)c2c1`, the inhibition was found to be 12.8% in assay [1], 9.9% in assay [2] and 5.11% in assay [3].
On to `CC1CN(Cc2ccc(C#N)cc2)CCN1c1ccc(NC(=O)c2cccs2)cc1` (stereo unspecified), for which the inhibition in assay [1] was 8.47%; in assay [2], 8.63%; in assay [3] it was 8.98%.
Consider `O=C(NCCCCN1CCC(c2ccc3c(c2OCC(O)c2ccc(Cl)cc2)CCCC3)CC1)c1ccc(-c2ccc(C(F)(F)F)cc2)cc1` (stereo unspecified), for which the inhibition in assay [1] turned out to be 0.65%; in assay [2] it was 1.49%; in assay [3] it was 0.85%.
With `O=C(Nc1cccc(OC2CCN(Cc3ccccc3)CC2)c1)Nc1cccc([N+](=O)[O-])c1`, the inhibition in assay [1] came to 3.41%; in assay [2] it was 2.74%; in assay [3], 2.57%.
As for `CC(=O)Nc1cccc(Nc2c3ccccc3nc3ccccc23)c1`, the inhibition in assay [1] was determined as 1.69%; in assay [2], 3.82%; in assay [3], 0.54%.
For the compound `COc1ccc(-c2nc3c(N)nc(N)nc3nc2C(C)C)cc1`, the inhibition was 15.6% in assay [1], 30.7% in assay [2] and 21.4% in assay [3].
Consider `O=c1ccc2ccc(F)cc2n1CCN1CCC(NCc2ccc(-c3ccccn3)s2)CC1`, for which the figures for the inhibition in assay [1], in assay [2] and in assay [3] were 4.21%, 3.12% and -0.91%, respectively.
Turning to `CC(C)CCN1CCC(Oc2ccc(NC(=O)c3cccs3)cc2Cl)CC1`, the inhibition in assay [1] is 0.82%; in assay [2], 4.49%; in assay [3], 3.68%.
In the case of `O=C(Nc1ccc(Cl)cc1)c1ccc(CN2CCCN(Cc3ccccc3)CC2)cc1`, the inhibition in assay [1] was 1.68%; in assay [2], 3.72%; in assay [3], 1.45%.
`COc1ccc2nc(-c3ccccc3)cc(N/N=C/c3ccc([N+](=O)[O-])o3)c2c1`: the inhibition turned out to be 15.9% in assay [1], 10.5% in assay [2] and 10.3% in assay [3].
For the compound `C[C@H](Cc1ccc(Oc2ccc(C[C@@H](C)NC[C@H](O)c3cccc(Cl)c3)cc2)cc1)NC[C@H](O)c1cccc(Cl)c1`, the inhibition in assay [1] was determined as 106%; in assay [2], 104%; in assay [3], 102%.
Consider `CCN(CC)CC(O)c1cc(-c2ccc(C)cc2)nc2c(C)cc(C)cc12` (stereo unspecified), for which the inhibition in assay [1] is 3.3%; in assay [2], 3.65%; in assay [3], -1.02%.
Turning to `COc1ccc2[nH]c(C)cc(=NN=Cc3ccc(F)cc3)c2c1`, the inhibition in assay [1] came out at 4.47%; in assay [2], 5.21%; in assay [3], 1.88%.
Consider `Cc1cccc2nc(-c3cccc(-c4ccc(NC(=O)C5CCCO5)cc4)c3)[nH]c12` (stereo unspecified), for which the inhibition came to 6.93% in assay [1], 3.31% in assay [2] and 2.04% in assay [3].
The like results for `CCCCCCn1c(Sc2ccc(C#N)c([N+](=O)[O-])c2)nnc1-c1cccs1` were, in that order, 5.52%, 6.91% and -0.09%.
The like results for `CCCC(=O)c1cnc2cc(O)ccc2c1Nc1ccccc1C` were, in that order, 6.19%, 6.97% and 0.57%.
On to `O=C(Nc1ccc(Cl)cc1)c1cc(Cl)ccc1NC(=O)C1CCc2ccccc2O1` (stereo unspecified), for which the inhibition came out at 5.48% in assay [1], 2.53% in assay [2] and 1.56% in assay [3].
The like results for `CCNC(=O)Nc1cccc(-c2ccc(-c3nc4cccc(C)c4[nH]3)s2)c1` were, in that order, 1.49%, 1.4% and 0.03%.
On to `Clc1ccccc1CN1CCC(NCc2cccc(-n3ccnc3)c2)CC1`, for which the results for the inhibition in assay [1], in assay [2] and in assay [3] were 2.64%, -1.07% and 1.16%, respectively.
As to `Oc1c(C(Nc2nc3ccccc3s2)c2ccc(OC(F)F)cc2)ccc2cccnc12` (stereo unspecified), the inhibition in assay [1] is 4.38%; in assay [2], 0.37%; in assay [3] it was -1.77%.
For the compound `O=C(Nc1ccc(C(F)(F)F)cc1)c1ccc(S(=O)(=O)NC2CCN(Cc3ccccc3)C2)cc1` (stereo unspecified), the inhibition in assay [1] was found to be 5.58%; in assay [2] it was 5.18%; in assay [3] it was 2.71%.
Turning to `CC1(C)NC(N)=NC(=N)N1OCCCNC(=O)c1ccc([N+](=O)[O-])cc1`, the figures for the inhibition in assay [1], in assay [2] and in assay [3] were 4.23%, 3.33% and 3.92%, respectively.
`O=C(Cn1c(SCc2cccc(F)c2F)cc(=O)c2ccccc21)N(CCn1ccnc1)Cc1ccc(-c2ccc(C(F)(F)F)cc2)cc1`: the inhibition in assay [1] is 5.51%; in assay [2], 5.78%; in assay [3], 2.82%.
Regarding `O=C(Nc1ccc(Cl)cc1)c1cccc(S(=O)(=O)NC2CCN(CC3CCCCC3)CC2)c1`, the inhibition in assay [1] came out at 0.8%; in assay [2], 1.68%; in assay [3], 3.31%.
The like results for `CCSc1nnc(C2CCCN(CC(=O)Nc3cc(C(F)(F)F)ccc3Cl)C2)n1CC` (stereo unspecified) were, in that order, 8.8%, 8.79% and 8.67%.
Take `COc1ccccc1N1CCN(C(C(=O)NCc2ccc3c(c2)OCO3)c2ccc3c(c2)OCCCO3)CC1` (stereo unspecified): the inhibition in assay [1] came out at 1.2%; in assay [2] it was 1.04%; in assay [3], 3.62%.
As to `Cc1cccc(Cn2nc(-c3ccccc3)c(N3CCCCC3)cc2=O)c1`, the inhibition is 2.58% in assay [1], 3.01% in assay [2] and -2.21% in assay [3].
On to `CC(C)NCc1ccc(-c2ccc(NS(=O)(=O)c3cccc4cccnc34)cc2)cc1`, for which the inhibition in assay [1] was found to be 16.1%; in assay [2] it was 14.5%; in assay [3], 12.7%.
With `COc1ccc2ccccc2c1CON1C(=N)N=C(N)NC1(C)C`, the inhibition is 1.59% in assay [1], 1.46% in assay [2] and 1.5% in assay [3].
Consider `Cc1ccc(NC(=O)C2CCC2)cc1-c1ccc(C(=O)NCC2CC2)cc1`, for which the inhibition in assay [1] was determined as 1.36%; in assay [2], 0.51%; in assay [3], 0.3%.
With `C#CCCC(=O)Nc1cccc(-c2cccc(-c3nc4cccc(C)c4[nH]3)c2)c1`, the inhibition in assay [1] is 3.2%; in assay [2] it was 1.23%; in assay [3] it was -1.87%.
